Data on 14 molecules can be found in PubChem BioAssay.

The nature of test [1]: inhibitors of TNFa-induced NFkB p65 translocation, primary screen, imaging, HUVEC, MLSMR starter and 10KST1 sets (AID 438;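 active = inhibition above 20% together with a positive visual image hit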;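 note: compound added about 3h40 before a 20 min TNFalpha stimulation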;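 for inhibition: signal is the nuclear over cytoplasmic p65 intensity ratio per well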). The note with it: HUVEC TNFa-induced p65 nuclear translocation; cell count: measured here: nuclei count (cytotoxicity indicator), at 2.08 µM; inhibition: at 2 µM, stronger effect = higher value, 0% TNFa-plus-vehicle, 100% no-TNFa wells.
A short description of test [2]: reduction of polyQ htt aggregates in cells – imaging, exon1htt(103Q)mCFP cells, high-content imaging, primary screen (AID 483).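 For nuclei count: percent of the per-plate median nuclei count of sample wells.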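 Note: compound exposure lasted 3 days before fixation.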 Particulars: exon1htt(103Q)mCFP cell line, aggregate imaging, at 2 µM; inhibition of aggregation: stronger effect = higher value; nuclei count: measured here: cell count, toxicity.
Test [3] in a line: endothelial E-selectin expression blockers – imaging, HUVEC, immunofluorescence, MLSMR starter and 10KST1 sets, primary screen (AID 487;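 active = visually confirmed hit in the image check and inhibition above 20%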;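 for inhibition: signal is fraction of cell area covered by stained E-selectin grains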;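 for nuclei count: 100% = median nuclei count of all wells on the same plate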). The note with it: HUVEC TNFalpha-induced E-selectin immunofluorescence imaging, at 2 µM; inhibition: stronger effect = higher value; nuclei count: measured here: cell number, toxicity.
Test [4] concerns the target Voltage-gated potassium channel subunit beta-2 (Rattus norvegicus) (UniProt P62483). Kind of test: inhibitors of rat Kvbeta2 reductase activity – biochemical, NADPH fluorescence, primary screen (AID 622;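 active = fluorescence slope higher than the sample average by over 3 SD, cut at about -0.22 in these data, passing the limit was not always enough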;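 note: slope of raw intensity against log time taken from 70 to 1610 s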). The note with it: recombinant KvBeta, 4-cyanobenzaldehyde reduction, at 10 µM, stronger effect = higher value.
The target is the same in test [5]. As to the kind of experiment: enhancers of rat Kvbeta2 NADPH turnover – biochemical, NADPH fluorescence, primary screen (AID 623;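 active = NADPH fluorescence slope more negative than the mean of all samples by about 3 SD, 99.7% confidence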;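 note: fluorescence intensity change per second fitted from 20 to 320 s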). The note with it: Recombinant KvBeta, NADPH fluorescence decrease slope, 10 min; at 10 µM; stronger effect = lower value.
Test [6] addresses Alpha-2C adrenergic receptor (Homo sapiens) (UniProt P18825). Kind of test: compounds altering alpha2C-coupled GIRK flux – cell-based, HEK293 alpha2C/GIRK1/2, thallium flux, primary screen (AID 624;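 active = fluorescence slope after compound addition differing from the mean of all screened samples at 99.7% confidence, in either direction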;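 note: slope of fluorescence ratio to pre-addition baseline per second over 15 to 24 s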). The note with it: thallium flux BTC fluorescence, at 10 µM, actives lie on both sides.
Test [7] is described as follows: blockers of RIG-like receptor reporter activation – cell-based, Sendai virus stimulus, luciferase, 10K MLSCN set, TLR/RLR signaling modifier project, primary screen (AID 602276;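 active = inhibition at or above 50% at 10 µM; inactive = inhibition below 50%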;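 note: firefly luciferase from ISG56 promoter only with Renilla not read in this screen; 0% = Sendai virus plus DMSO and 100% = medium plus DMSO without virus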). The note with it: HEK293 RL24 IRF3 luciferase reporter, at 10 µM, stronger effect = higher value.
Test [8] is described as follows: TLR3 IRF3 reporter activation blockers – cell-based, poly I:C stimulus, luciferase, 10K MLSCN set, primary screen (AID 602277;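 active = inhibition of the reporter signal at or above 50%; inactive = inhibition below 50%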). The note with it: HEK293-TLR3 RL24 IRF3 luciferase reporter, at 10 µM, stronger effect = higher value.

One may read the inhibition as the change of the read-out against control, counted positive when it falls.

Activity calls are given as the source filed them.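 Rule for the calls, unless noted: active = visual image review flags a hit and inhibition of aggregation exceeds 20%; inconclusive = visual hit but inhibition at or below 20%; inactive = no hit on visual image review.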

Voltage-gated potassium channel subunit beta-2 (Rattus norvegicus), sequence (P62483 whole entry, looked up): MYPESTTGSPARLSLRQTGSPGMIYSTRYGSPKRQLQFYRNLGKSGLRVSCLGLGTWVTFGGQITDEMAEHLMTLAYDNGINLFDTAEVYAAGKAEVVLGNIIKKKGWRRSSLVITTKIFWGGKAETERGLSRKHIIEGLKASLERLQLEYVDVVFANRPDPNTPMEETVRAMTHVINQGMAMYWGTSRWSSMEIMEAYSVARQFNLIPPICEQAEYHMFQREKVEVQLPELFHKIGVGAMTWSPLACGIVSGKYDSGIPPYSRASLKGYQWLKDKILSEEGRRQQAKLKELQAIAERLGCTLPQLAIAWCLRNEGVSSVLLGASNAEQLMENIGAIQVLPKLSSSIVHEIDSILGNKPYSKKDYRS
Alpha-2C adrenergic receptor (Homo sapiens), sequence (P18825 whole entry, looked up): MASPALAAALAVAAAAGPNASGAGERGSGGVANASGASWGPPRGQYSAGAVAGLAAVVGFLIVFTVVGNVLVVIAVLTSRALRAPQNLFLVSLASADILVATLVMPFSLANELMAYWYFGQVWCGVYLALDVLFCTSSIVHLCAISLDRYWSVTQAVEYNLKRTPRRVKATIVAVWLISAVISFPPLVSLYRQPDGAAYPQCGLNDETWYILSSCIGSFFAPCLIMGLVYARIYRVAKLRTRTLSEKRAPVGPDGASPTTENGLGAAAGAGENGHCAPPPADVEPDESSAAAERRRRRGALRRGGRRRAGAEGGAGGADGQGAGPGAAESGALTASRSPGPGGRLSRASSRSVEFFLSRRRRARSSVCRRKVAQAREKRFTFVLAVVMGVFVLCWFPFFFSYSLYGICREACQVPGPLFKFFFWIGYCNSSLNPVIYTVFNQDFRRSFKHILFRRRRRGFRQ

Regarding `O=C(Nc1nc(-c2ccc(S(=O)(=O)N3CCCC3)cc2)cs1)C1COc2ccccc2O1` (centres undefined), in test [1], the cell count was 731. Moreover, the inhibition is 3.6% (inactive) in test [1], 24% (inactive) in test [3], 7.86% (inactive) in test [7] and 2.65% (inactive) in test [8]. Besides, in test [2], the inhibition of aggregation was -24.6% (inactive). Moreover, the figures for the nuclei count in test [2] and in test [3] were 91.5% and 81.4%, respectively. Besides, in test [4], the fluorescence slope is -0.413 (inactive). Besides, in test [5], the NADPH fluorescence slope was -2.5e-05 (inactive). Besides, the slope in test [6] was 0.00956 (active).

Take `O=C1CCCC2=C1C(c1ccc(Br)cc1)c1c([nH]c(=S)[nH]c1=O)N2` (centres undefined): the cell count in test [1] was 407. The inhibition in test [1] is -3.6% (inactive); in test [3], -41.1% (inactive); in test [7], 6.81% (inactive); in test [8] it was 17.9% (inactive). Also, in test [2], the inhibition of aggregation is 17.6% (inactive). For the same molecule, the nuclei count is 103% in test [2] and 109% in test [3]. For the same molecule, the fluorescence slope in test [4] is -0.378 (inactive). Further, the NADPH fluorescence slope in test [5] was -5.8e-05 (inactive). The slope in test [6] is 0.00391 (inactive).

As for `Cc1ccc(-c2noc(CCC(=O)NCC3CCN(Cc4cccc(C)c4)CC3)n2)cc1`, the cell count in test [1] worked out at 400. In addition, the inhibition in test [1] was 1.5% (inactive); in test [3] it was 17% (inactive); in test [7], 25.8% (inactive); in test [8], 28.9% (inactive). Further, in test [2], the inhibition of aggregation was 7.8% (inactive). Besides, the nuclei count in test [2] stood at 88.4%; in test [3] it was 89.5%. Also, the fluorescence slope in test [4] was -0.401 (inactive). In test [5], the NADPH fluorescence slope was -4.7e-05 (inactive). In addition, the slope in test [6] is 0.0033 (inactive).

As for `C=C(C)Cn1c(N2CC(C)CC(C)C2)nc2c1c(=O)[nH]c(=O)n2C` (centres undefined), the cell count in test [1] is 616. Moreover, the inhibition in test [1] was -8% (inactive); in test [3] it was -8.5% (inactive); in test [7], 12.7% (inactive); in test [8] it was 41.2% (inactive). Also, the inhibition of aggregation in test [2] was -2.3% (inactive). The figures for the nuclei count in test [2] and in test [3] were 104% and 108%, respectively. In addition, in test [4], the fluorescence slope was -0.421 (inactive). Moreover, in test [5], the NADPH fluorescence slope is -1.7e-05 (inactive). Moreover, the slope in test [6] was 0.00499 (inactive).

On to `O=C(NCCN1CCOCC1)NC1(C(F)(F)F)Oc2ccc(Cl)cc2O1` (centres undefined), for which, in test [1], the cell count was 457. The inhibition is 16.3% (inactive) in test [1], -51.7% (inactive) in test [3], 24.6% (inactive) in test [7] and 37.9% (inactive) in test [8]. The inhibition of aggregation in test [2] is 11% (inactive). Moreover, the nuclei count in test [2] was 96.4%; in test [3], 118%. In addition, the fluorescence slope in test [4] is -0.467 (inactive). Besides, the NADPH fluorescence slope in test [5] was -5.6e-05 (inactive). For the same molecule, the slope in test [6] is 0.00481 (inactive).

For `COc1cc(OC)c(NC(=O)c2ccco2)cc1Cl`, the cell count in test [1] is 363. Besides, the inhibition was 2.2% (inactive) in test [1], -1.1% (inactive) in test [3], 21.8% (inactive) in test [7] and 35% (inactive) in test [8]. In addition, in test [2], the inhibition of aggregation is 12.2% (inactive). Also, the nuclei count was 110% in test [2] and 106% in test [3]. Further, in test [4], the fluorescence slope is -0.407 (inactive). In addition, the NADPH fluorescence slope in test [5] is -4.6e-05 (inactive). Also, the slope in test [6] is 0.00173 (inactive).

As to `CCCCCOc1ccc(C2NC(=O)NC2=O)cc1` (centres undefined), the cell count in test [1] worked out at 804. Further, the inhibition in test [1] is -5.5% (inactive); in test [3] it was -50.9% (inactive); in test [7], -12.1% (inactive); in test [8], -2.6% (inactive). For the same molecule, the inhibition of aggregation in test [2] is -5.5% (inactive). Also, the figures for the nuclei count in test [2] and in test [3] were 107% and 121%, respectively. Also, in test [4], the fluorescence slope is -0.561 (inactive). Also, in test [5], the NADPH fluorescence slope was -4.1e-05 (inactive). Moreover, the slope in test [6] is 0.00708 (inactive).

On to `O=C(CN(Cc1ccco1)C(=O)CNS(=O)(=O)c1ccc(F)cc1)NCCc1ccccc1`, for which the cell count in test [1] was 520. The inhibition in test [1] was -2.1% (inactive); in test [3] it was -38.5% (inactive); in test [7] it was -0.0533% (inactive); in test [8], 19.8% (inactive). Also, the inhibition of aggregation in test [2] was -2.1% (inactive). The nuclei count was found to be 92.1% in test [2] and 112% in test [3]. Moreover, the fluorescence slope in test [4] is -0.481 (inactive). Also, the NADPH fluorescence slope in test [5] is -2.9e-05 (inactive). Further, the slope in test [6] was 0.00696 (inactive).

As for `CNC(=O)c1ccc(N(Cc2ccccc2C)S(C)(=O)=O)cc1`, the cell count in test [1] stood at 710. Further, the inhibition in test [1] is -2.6% (inactive); in test [3] it was -40.6% (inactive); in test [7] it was 11.8% (inactive); in test [8], 11.4% (inactive). The inhibition of aggregation in test [2] is 0.9% (inactive). Also, the figures for the nuclei count in test [2] and in test [3] were 117% and 116%, respectively. Further, the fluorescence slope in test [4] is -0.636 (inactive). Also, the NADPH fluorescence slope in test [5] is -4.1e-05 (inactive). Further, the slope in test [6] was 0.00383 (inactive).

Take `COc1ccccc1N1CCN(C(=O)c2ccc(S(=O)(=O)N3CCCCCC3)cc2)CC1`: the cell count in test [1] was 604. Also, the inhibition in test [1] is -13% (inactive); in test [3], -59.2% (inactive); in test [7], -1.31% (inactive); in test [8] it was -1.9% (inactive). Besides, the inhibition of aggregation in test [2] is -9.1% (inactive). For the same molecule, the results for the nuclei count in test [2] and in test [3] were 89.6% and 89.3%, respectively. The fluorescence slope in test [4] is -0.606 (inactive). In test [5], the NADPH fluorescence slope was -2.1e-05 (inactive). In addition, the slope in test [6] was 0.0031 (inactive).

As for `O=C(CN1C(=O)CCSc2ccccc21)Nc1ccccc1`, in test [1], the cell count came to 854. Moreover, the inhibition in test [1] was -4.1% (inactive); in test [3], -140% (inactive); in test [7], -3.3% (inactive); in test [8] it was 7.46% (inactive). For the same molecule, the inhibition of aggregation in test [2] was -19.8% (inactive). The nuclei count in test [2] was 105%; in test [3], 113%. The fluorescence slope in test [4] was -0.447 (inactive). In addition, in test [5], the NADPH fluorescence slope is -0.000395 (inactive). Moreover, the slope in test [6] was 0.00731 (inactive).

Consider `COc1cccc(C2CC(=O)Nc3c2c(=O)n(C)c(=O)n3C)c1OC` (centres undefined), for which, in test [1], the cell count amounted to 499. The inhibition in test [1] is 2.4% (inactive); in test [3], -17.6% (inactive); in test [7], -4.94% (inactive); in test [8], 16.2% (inactive). Further, in test [2], the inhibition of aggregation is -11.6% (inactive). Moreover, the figures for the nuclei count in test [2] and in test [3] were 39.6% and 112%, respectively. For the same molecule, in test [4], the fluorescence slope is -0.536 (inactive). In addition, the NADPH fluorescence slope in test [5] is 2e-06 (inactive). Moreover, in test [6], the slope is 0.00679 (inactive).

For the molecule `CCN1C(=O)C2(C(C#N)=C(N)Oc3n[nH]c(C(C)C)c32)c2ccccc21` (centres undefined), the cell count in test [1] is 679. Moreover, the inhibition in test [1] is -4.5% (inactive); in test [3], 2.2% (inactive); in test [7], 20.9% (inactive); in test [8], 21.2% (inactive). Further, the inhibition of aggregation in test [2] is -20.7% (inactive). The results for the nuclei count in test [2] and in test [3] were 104% and 97%, respectively. In addition, the fluorescence slope in test [4] is -0.485 (inactive). Besides, the NADPH fluorescence slope in test [5] was -3.1e-05 (inactive). The slope in test [6] was 0.005 (inactive).

As for `CC1CCCCC1NC(=O)CN1CCN(Cc2ccccc2Cl)C1=O` (centres undefined), the cell count in test [1] stood at 667. The inhibition in test [1] is -0.2% (inactive); in test [3], -22.2% (inactive); in test [7] it was 10.1% (inactive); in test [8], 20.3% (inactive). The inhibition of aggregation in test [2] was 10.7% (inactive). The nuclei count was 64.8% in test [2] and 98.9% in test [3]. The fluorescence slope in test [4] was -0.455 (inactive). Further, in test [5], the NADPH fluorescence slope is -6.3e-05 (inactive). Further, the slope in test [6] was 0.00454 (inactive).
